# Assay results taken from PubChem BioAssay (NCATS).
# Results filed as inconclusive are left out. Where a call stands in place of a potency, no number is given. The source made the active and inactive calls. The call rests on the fitted dose curve; in most records, active means well fitted inhibition curve with a large enough effect; inconclusive means small, poorly fitted or top-dose-only effect; inactive means flat fitted curve, though single readings scatter.
# Columns and labels:
# Test in all cases: qHTS profiling for inhibitors of Plasmodium falciparum proliferation (AID 504749); further: nearly all actives have a fitted effect of over 60% in size
# Details in all cases: P. falciparum in erythrocytes, SYBR Green DNA, 72 h; series mostly up to 28.7 µM
# CP252 = tested on: CP252
# Method in brief: (§1)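 Parasite proliferation within erythrocytes, 72 h exposure. Endpoint: SYBR Green I fluorescence after overnight lysis at room temperature. Controls: 0.29 uM artemisinin, DMSO.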
# CP256 = tested on: CP256
# Method in brief: as §1
# CP260 = tested on: CP260
# Method in brief: as §1
# CP262 = tested on: CP262
# Method in brief: as §1
# CP265 = tested on: CP265
# Method in brief: as §1
# CP266 = tested on: CP266
# Method in brief: as §1
# CP268 = tested on: CP268
# Method in brief: as §1
# CP269 = tested on: CP269
# Method in brief: as §1
# CP286 = tested on: CP286
# Method in brief: as §1
# CP291 = tested on: CP291
# Method in brief: as §1
# Potency means the concentration at half of the fitted maximal effect.
SMILES,Potency (CP252),Potency (CP256),Potency (CP260),Potency (CP262),Potency (CP265),outcome (CP266),Potency (CP268),Potency (CP269),Potency (CP286),Potency (CP291)
Clc1cccc(Cl)c1NC1=NCCN1,inactive,inactive,inactive,inactive,inactive,inactive,inactive,inactive,inactive,inactive
O=C1CCC(N2C(=O)c3ccccc3C2=O)C(=O)N1 (stereo unspecified),inactive,inactive,inactive,inactive,inactive,inactive,inactive,inactive,inactive,inactive
CNC[C@H](O)c1cccc(O)c1,inactive,inactive,inactive,inactive,inactive,inactive,inactive,inactive,inactive,inactive
CC(C[N+](C)(C)C)OC(N)=O (stereo unspecified),inactive,inactive,inactive,inactive,inactive,inactive,inactive,inactive,inactive,inactive
NC(=O)c1cnccn1,inactive,inactive,inactive,inactive,inactive,inactive,inactive,inactive,inactive,inactive
Nc1nc2ccc(OC(F)(F)F)cc2s1,inactive,inactive,inactive,inactive,inactive,inactive,inactive,inactive,inactive,inactive
NS(=O)(=O)c1cc2c(cc1Cl)NC=NS2(=O)=O,inactive,inactive,inactive,inactive,inactive,inactive,inactive,inactive,inactive,inactive
NC[C@H](O)c1ccc(O)c(O)c1,inactive,inactive,inactive,inactive,inactive,inactive,inactive,inactive,inactive,inactive
N[C@@H]1CONC1=O,inactive,inactive,inactive,inactive,inactive,inactive,inactive,inactive,inactive,inactive
CC(=O)Oc1ccccc1C(=O)O,inactive,inactive,inactive,inactive,inactive,inactive,inactive,inactive,inactive,inactive
CC(c1cc2ccccc2s1)N(O)C(N)=O (stereo unspecified),inactive,inactive,inactive,inactive,inactive,inactive,inactive,inactive,inactive,inactive
CCc1ccc(CCOc2ccc(CC3SC(=O)NC3=O)cc2)nc1 (stereo unspecified),inactive,inactive,inactive,inactive,inactive,inactive,inactive,inactive,inactive,inactive
O=c1[nH]cnc2[nH]ncc12,inactive,inactive,inactive,inactive,inactive,inactive,inactive,inactive,inactive,inactive
Cc1[nH]c(=O)c(C#N)cc1-c1ccncc1,inactive,inactive,inactive,inactive,inactive,inactive,inactive,inactive,inactive,inactive
Nc1ccc(S(=O)(=O)Nc2ccnn2-c2ccccc2)cc1,inactive,inactive,inactive,inactive,inactive,inactive,inactive,inactive,inactive,inactive
CCCCNc1cc(C(=O)O)cc(S(N)(=O)=O)c1Oc1ccccc1,inactive,inactive,inactive,inactive,inactive,inactive,inactive,inactive,inactive,inactive
N=c1nc(N2CCCCC2)cc(N)n1O,inactive,inactive,inactive,inactive,inactive,inactive,inactive,inactive,inactive,inactive
Cc1cn[nH]c1,inactive,inactive,inactive,inactive,inactive,inactive,inactive,inactive,inactive,inactive
COc1ccc2nc(S(=O)Cc3ncc(C)c(OC)c3C)[nH]c2c1 (stereo unspecified),inactive,inactive,inactive,inactive,inactive,inactive,inactive,inactive,inactive,inactive
Cc1[nH]c(=O)c(C#N)cc1-c1ccc2nccn2c1,inactive,inactive,inactive,inactive,inactive,inactive,inactive,inactive,inactive,inactive
NCCCC(N)(C(=O)O)C(F)F (stereo unspecified),inactive,inactive,inactive,inactive,inactive,inactive,inactive,inactive,inactive,inactive
N#Cc1ccc(C(c2ccc(C#N)cc2)n2cncn2)cc1,inactive,inactive,inactive,inactive,inactive,inactive,inactive,inactive,inactive,inactive
CCCc1nn(C)c2c(=O)[nH]c(-c3cc(S(=O)(=O)N4CCN(C)CC4)ccc3OCC)nc12,inactive,inactive,inactive,inactive,inactive,inactive,inactive,inactive,inactive,
Nc1nc2c(ncn2COCCO)c(=O)[nH]1,inactive,inactive,inactive,inactive,inactive,inactive,inactive,inactive,inactive,inactive

SMILES,Potency (CP252),Potency (CP256),Potency (CP260),Potency (CP262),Potency (CP265),outcome (CP266),Potency (CP268),Potency (CP269),Potency (CP286),Potency (CP291)
Cn1cnc([N+](=O)[O-])c1Sc1ncnc2nc[nH]c12,,inactive,inactive,inactive,,inactive,inactive,inactive,inactive,inactive
CC(C)C[C@H](NC(=O)[C@@H](O)[C@H](N)Cc1ccccc1)C(=O)O,6.31 µM (active),5.62 µM (active),4.47 µM (active),inactive,11.2 µM (active),,13.5 µM (active),9.53 µM (active),5.01 µM (active),5.36 µM (active)
O=c1n(CCCN2CCN(c3cccc(Cl)c3)CC2)nc2ccccn12,inactive,inactive,inactive,,inactive,inactive,inactive,inactive,inactive,inactive
Cc1ccc(N(CC2=NCCN2)c2cccc(O)c2)cc1,inactive,inactive,inactive,inactive,inactive,inactive,inactive,inactive,inactive,inactive
Oc1ccc(C2CNCCc3c2cc(O)c(O)c3Cl)cc1 (stereo unspecified),inactive,inactive,inactive,inactive,inactive,inactive,inactive,inactive,,inactive
CCOC(=O)N1CCC(=C2c3ccc(Cl)cc3CCc3cccnc32)CC1,2 µM (active),,12.6 µM (active),inactive,10 µM (active),,,,,
O=NN(CCCl)C(=O)NCCCl,inactive,inactive,inactive,inactive,inactive,inactive,inactive,inactive,,inactive
CCOC(=O)C1=C[C@@]2(CC)CCCN3CCc4c(n1c1ccccc41)[C@H]32,,,,12 µM (active),,,10.7 µM (active),10.7 µM (active),,13.5 µM (active)
Cc1c(C)c2c(c(C)c1O)CCC(C)(COc1ccc(CC3SC(=O)NC3=O)cc1)O2 (stereo unspecified),inactive,inactive,inactive,inactive,,inactive,inactive,,inactive,inactive
CCOC(=O)C1=C[C@]2(CC)CCCN3CCc4c(n1c1ccccc41)[C@@H]32,,,,inactive,10 µM (active),,,13.5 µM (active),,
Clc1ccc(Nc2nnc(Cc3ccncc3)c3ccccc23)cc1,inactive,inactive,,inactive,inactive,inactive,inactive,inactive,,inactive
CC(C)NCC(O)COc1ccc(COCCOC(C)C)cc1 (stereo unspecified),inactive,inactive,,inactive,inactive,inactive,inactive,inactive,inactive,inactive
OC(CN1CCC(Cc2ccc(F)cc2)CC1)c1ccc(Cl)cc1 (stereo unspecified),inactive,,3.16 µM (active),inactive,,inactive,,,3.55 µM (active),
C#Cc1cccc(Nc2ncnc3cc(OCCOC)c(OCCOC)cc23)c1,,,,inactive,inactive,inactive,,,,
CN1CCN(CCCN2c3ccccc3Sc3ccc(C(F)(F)F)cc32)CC1,14.1 µM (active),,10 µM (active),,,,,15.1 µM (active),12.6 µM (active),
NNCCc1ccccc1,inactive,inactive,inactive,,inactive,,inactive,inactive,inactive,inactive
Cc1ccccc1C(OCCN(C)C)c1ccccc1 (stereo unspecified),,,,inactive,,inactive,,inactive,,
NC(N)=NC(=O)c1nc(Cl)c(N)nc1N,inactive,,,inactive,11.2 µM (active),inactive,,,,
Cc1cc2c(C(C)C)c(O)c(O)c(C=O)c2c(O)c1-c1c(C)cc2c(C(C)C)c(O)c(O)c(C=O)c2c1O,,11.2 µM (active),,,12.6 µM (active),,,,,
NCCc1ccc(O)c(O)c1,inactive,,inactive,inactive,inactive,inactive,inactive,inactive,inactive,inactive
C1COC(NC(C2CC2)C2CC2)=N1,,,,inactive,,inactive,inactive,inactive,inactive,
CCCc1nc2c(C)cc(-c3nc4ccccc4n3C)cc2n1Cc1ccc(-c2ccccc2C(=O)O)cc1,,inactive,6.31 µM (active),inactive,,inactive,,,11.2 µM (active),
O=C1CCc2cc(OCCCCc3nnnn3C3CCCCC3)ccc2N1,,,inactive,,,inactive,inactive,inactive,inactive,inactive
Cc1oncc1C(=O)Nc1ccc(C(F)(F)F)cc1,inactive,inactive,,inactive,,inactive,inactive,inactive,inactive,inactive
